Data on six compounds can be found in PubChem BioAssay (NCI).

Test systems include HCT-15 colon; HT29 colon; SNB-75 CNS; SNB-19 CNS; U251 CNS; PC-3 prostate; SK-MEL-5 melanoma; UACC-62 melanoma; LOX IMVI melanoma; SK-MEL-28 melanoma; SK-MEL-2 melanoma; EKVX NSCLC; SN12C renal; UO-31 renal; TK-10 renal; ACHN renal; CAKI-1 renal; CCRF-CEM leukemia; MOLT-4 leukemia.
Holding throughout (test): NCI-60 one-dose screen, 48 h (100 = growth as untreated, 0 = no growth, -100 = all killed)
Holding throughout (conditions): 10 µM unless noted

The panel holds about 83,000 compounds, 20% with a hit somewhere; the sample as a whole holds those more often.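 Testing used 96-well plates and a 48-hour single-concentration exposure. Example: -40 means 40% of the starting cells died.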 Values without a mark were called inactive. Calls of active or inactive are those of the source. The calls were made as follows: active = growth percent below 10; inactive = the rest.

`COc1ccc(OC)c(-c2cc(-c3ccc(Cl)cc3)c3c(N)c(C(=O)c4ccc(Cl)cc4)sc3n2)c1`: the growth with HCT-15 colon was 106%; with HT29 colon, 91.1%; in the test with SNB-75 CNS it was 73.6%; with SNB-19 CNS, 103%; with U251 CNS it was 101%; in the test on PC-3 prostate, 81.4%. Further, the growth in the test with SK-MEL-5 melanoma was 107%; in the test with UACC-62 melanoma it was 92.2%; with LOX IMVI melanoma, 98.3%; with SK-MEL-28 melanoma, 105%; with SK-MEL-2 melanoma, 94.2%; with EKVX NSCLC, 93.8%. Also, the growth is 101% in the test with SN12C renal; 75.4% in the test on UO-31 renal; 102% in the test with TK-10 renal; 97.4% with ACHN renal; 88.5% in the test on CAKI-1 renal; 88.7% with CCRF-CEM leukemia. The growth with MOLT-4 leukemia is 103%.

`C=C1C(=O)O[C@H]2[C@H]1CC/C(COC(=O)NCc1c[nH]c3ccc(Cl)cc13)=C\CC[C@@]1(C)O[C@@H]21`: the growth in the test on HCT-15 colon is -60.2% (active); with HT29 colon, -78.8% (active); with SNB-75 CNS it was -6.74% (active); in the test with SNB-19 CNS, 32.3%; with U251 CNS, -3.11% (active); with PC-3 prostate, 9.72% (active). Moreover, the growth with SK-MEL-5 melanoma was -17.6% (active); in the test with UACC-62 melanoma it was -73.8% (active); in the test on LOX IMVI melanoma, -76.3% (active); in the test on SK-MEL-28 melanoma, -63% (active); with SK-MEL-2 melanoma it was -6.51% (active); in the test with EKVX NSCLC it was -22.4% (active). The growth with SN12C renal was -60.1% (active); with UO-31 renal, -99.6% (active); in the test with TK-10 renal it was -53.9% (active); in the test with ACHN renal, -98% (active); in the test on CAKI-1 renal, -96.4% (active); in the test with CCRF-CEM leukemia, -11.1% (active). Moreover, the growth with MOLT-4 leukemia is 3.46% (active).

In the case of `C=C1C(=O)O[C@H]2[C@H]1CC/C(COC(=O)NCCc1c[nH]c3ccc(OC)cc13)=C\CC[C@@]1(C)O[C@@H]21`, the growth with HCT-15 colon is -54.7% (active); in the test with HT29 colon, -15.2% (active); in the test with SNB-75 CNS, 55.5%; in the test on SNB-19 CNS, 51.6%; with U251 CNS, 35.5%; in the test on PC-3 prostate it was 54.7%. In addition, the growth in the test with SK-MEL-5 melanoma is 64.7%; in the test on UACC-62 melanoma it was 21.6%; in the test with LOX IMVI melanoma, -22.4% (active); with SK-MEL-28 melanoma, -10.8% (active); in the test with SK-MEL-2 melanoma it was 62.1%; with EKVX NSCLC, 19.8%. Besides, the growth with SN12C renal is -34.4% (active); in the test on UO-31 renal it was -99.3% (active); in the test on TK-10 renal, -13.1% (active); with ACHN renal, -59% (active); in the test on CAKI-1 renal, -66.2% (active); in the test on CCRF-CEM leukemia, -6.35% (active). Besides, in the test with MOLT-4 leukemia, the growth is 3.53% (active).

`COc1cc(/C=N/NC(=O)c2cnn3c2NC(c2ccccc2)C3)ccc1Oc1ccccc1` (centres undefined): the growth is 16.8% in the test with HCT-15 colon; 0.454% (active) with HT29 colon; 27.6% in the test with SNB-75 CNS; 39.2% with SNB-19 CNS; 27.1% in the test with U251 CNS; 19.6% with PC-3 prostate. In addition, the growth in the test with SK-MEL-5 melanoma was 28.1%; with UACC-62 melanoma, 12.6%; in the test with LOX IMVI melanoma, 37.2%; with SK-MEL-28 melanoma, 34.9%; in the test on SK-MEL-2 melanoma, 1.74% (active); in the test with EKVX NSCLC, 58.1%. The growth is 63.8% in the test on SN12C renal; 51.5% with UO-31 renal; 46.8% with TK-10 renal; 27.6% in the test on ACHN renal; 26% in the test with CAKI-1 renal; 29.3% with CCRF-CEM leukemia. In addition, in the test with MOLT-4 leukemia, the growth is 49.7%.

For `COc1cccc(-c2nc3occn3c2-c2ccnc(NCCNS(=O)(=O)c3cccc4ccccc34)n2)c1`, the growth in the test with HCT-15 colon was 103%; with HT29 colon, 96.7%; in the test on SNB-75 CNS it was 103%; in the test with SNB-19 CNS, 97.8%; in the test with U251 CNS it was 108%; in the test on PC-3 prostate, 99.6%. For the same compound, the growth with SK-MEL-5 melanoma is 98.8%; in the test on UACC-62 melanoma, 93.7%; in the test with LOX IMVI melanoma, 102%; with SK-MEL-28 melanoma it was 115%; in the test on SK-MEL-2 melanoma, 107%; in the test with EKVX NSCLC, 114%. Moreover, the growth was 103% in the test with SN12C renal; 85.7% in the test with UO-31 renal; 123% in the test on TK-10 renal; 99.6% in the test with ACHN renal; 86.6% in the test with CAKI-1 renal; 123% in the test on CCRF-CEM leukemia. The growth with MOLT-4 leukemia was 97.4%.

As for `CC1(C)CC(O)CCCCCCOc2c(CN)cccc2NC(=O)c2nc(cnc2N)-c2ccc(cc2)S1(=O)=O` (centres undefined), the growth in the test on HCT-15 colon is -14.4% (active); in the test with HT29 colon, 9.7% (active); in the test with SNB-75 CNS, 53.7%; with SNB-19 CNS, 8.06% (active); in the test with U251 CNS, -26.6% (active); in the test on PC-3 prostate it was 22.6%. Moreover, the growth in the test on SK-MEL-5 melanoma was -31.7% (active); in the test with UACC-62 melanoma it was 41.3%; in the test on LOX IMVI melanoma it was 13%; with SK-MEL-28 melanoma, 43.4%; in the test on SK-MEL-2 melanoma it was 25.4%; with EKVX NSCLC it was 86.2%. The growth was 20.1% with SN12C renal; 27.8% in the test on UO-31 renal; 34.7% in the test with TK-10 renal; 24.7% with ACHN renal; 18.1% with CAKI-1 renal; -8.71% (active) in the test with CCRF-CEM leukemia. The growth with MOLT-4 leukemia is 2.43% (active).
